A short description of assay [1]: rapamycin-like changes in RPL19A-GFP expression – cell-based, S. cerevisiae, multiplex flow cytometry, primary screen (AID 1862; in the data active = percent of DMSO control GFP below about 86%;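 note: lower values mimic rapamycin by blocking the RPL19A rise seen in DMSO cells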). Particulars: S. cerevisiae RPL19A-GFP strain, flow cytometry fluorescence, 3 h; at 10 µM; stronger effect = lower value. On the technique in general: In flow cytometry, cells or beads pass a laser one at a time.
A short description of assay [2]: TOR pathway GLN3 branch reporter MEP2-GFP changes – S. cerevisiae, multiplex flow cytometry, primary screen (AID 1867;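 active = GFP response, as percent of the DMSO control, above the screen-wide mean plus 3 SD, about 139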;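 note: median GFP channel fluorescence of barcode-gated MEP2-GFP cells measured by flow cytometry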). The note with it: S. cerevisiae MEP2-GFP strain, 3 h, at 10 µM, stronger effect = higher value, 100% means same as DMSO wells.
Assay [3] in a line: TOR pathway RTG branch CIT2 reporter changes – S. cerevisiae, GFP fusion, multiplex flow cytometry, primary screen (AID 1870;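 active = percent response above a set limit, the screen-wide mean plus 3 SD, cut at about 130% in these data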;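 note: barcoded CIT2-GFP strain pooled with four other GFP strains with rapamycin as positive control; median GFP fluorescence per well over plate mean of DMSO wells so 100% = DMSO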). The note with it: S. cerevisiae CIT2-GFP expression, 3 h, at 10 µM, stronger effect = higher value.
Assay [4] in a line: TOR pathway LAP4-GFP level changes – S. cerevisiae, multiplex flow cytometry, primary screen (AID 1873;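 active = GFP signal, as percent of the solvent control, above the screen mean plus 3 SD, about 149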). The note with it: S. cerevisiae LAP4-GFP expression, 3 h, at 10 µM, stronger effect = higher value.
Assay [5] in a line: yeast AGP1-GFP level changes, GLN3 branch – cell-based, multiplex flow cytometry, S. cerevisiae, primary screen (AID 1887;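 active = GFP signal above the screen-wide mean plus 3 SD, that is over about 124.5% of the solvent control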;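 note: AGP1-GFP fusion strain of S. cerevisiae within a five-strain barcoded multiplex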). The note with it: 3 h, at 10 µM, stronger effect = higher value.
The nature of assay [6]: reduced mouse 2C T cell binding to pMHC/ICAM-1 vesicles – MLPCN validation set, flow cytometry, LFA-1/ICAM-1 modulator project, pilot screen (AID 2523;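 active = response below a set limit, under 55% cells CD8-positive and vesicle-bound, and CD8 cells' 90th-percentile brightness under 279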;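 for vesicle binding response: mean PE anti-B7-1 fluorescence of CD8+ cells relative to row control; 100% = QL9-loaded vesicles with DMSO vehicle in the same plate row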). The note with it: 2C mouse CD8+ T cells, at 7 µM, stronger effect = lower value; double positive events: measured here: CD8+/vesicle+ event percentage.
Assay [7] addresses Integrin beta-1 (Homo sapiens) + Integrin alpha-4 (Homo sapiens) (UniProt P13612+P05556). The assay is described as follows: alpha4beta1 integrin LIBS antibody binding reduction – U937 cells, HUTS-21 mAb, flow cytometry, validation set, VLA-4 allosteric modulator project, pilot screen (AID 2674;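 active = inhibition above 50%, about 3 SD of the validation set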;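 note: antibody binding induced by the VLA-4 ligand LDV present at three times its Kd; 0% = LDV ligand with antibody and no compound and 100% = antibody without LDV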). The note with it: HUTS-21 LIBS mAb binding, at 6.7 µM, stronger effect = higher value, binding induced by LDV ligand.

Assay [8] can be described thus: calorie-restriction mimetic ROS inhibitors, yeast – validation compound set, pilot screen (AID 2706;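 active = superoxide response below 65% of plate, a cut near 3 SD across the whole screen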;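 note: yeast exposed to compound for one week at 30 degrees C before staining; 100% = mean of all compound wells on the same plate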). Particulars: S. cerevisiae aging, superoxide DHE fluorescence; at 10 µM; stronger effect = lower value.
Assay [9] deals with Beta-adrenergic receptor kinase 1 (Homo sapiens) (UniProt P25098). The assay is described as follows: GRK2 binders displacing RNA aptamer, biochemical, validation, human GRK2, bead flow cytometry (AID 488806;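 active = aptamer binding inhibition above 30%, about 3 SD of noise from non-fluorescent compounds; inactive = inhibition at or below 30%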). The note with it: bead-bound GRK2, FAM-aptamer displacement, at 10 µM, stronger effect = higher value.
Beta-adrenergic receptor kinase 1 (Homo sapiens), sequence (P25098 whole entry, looked up): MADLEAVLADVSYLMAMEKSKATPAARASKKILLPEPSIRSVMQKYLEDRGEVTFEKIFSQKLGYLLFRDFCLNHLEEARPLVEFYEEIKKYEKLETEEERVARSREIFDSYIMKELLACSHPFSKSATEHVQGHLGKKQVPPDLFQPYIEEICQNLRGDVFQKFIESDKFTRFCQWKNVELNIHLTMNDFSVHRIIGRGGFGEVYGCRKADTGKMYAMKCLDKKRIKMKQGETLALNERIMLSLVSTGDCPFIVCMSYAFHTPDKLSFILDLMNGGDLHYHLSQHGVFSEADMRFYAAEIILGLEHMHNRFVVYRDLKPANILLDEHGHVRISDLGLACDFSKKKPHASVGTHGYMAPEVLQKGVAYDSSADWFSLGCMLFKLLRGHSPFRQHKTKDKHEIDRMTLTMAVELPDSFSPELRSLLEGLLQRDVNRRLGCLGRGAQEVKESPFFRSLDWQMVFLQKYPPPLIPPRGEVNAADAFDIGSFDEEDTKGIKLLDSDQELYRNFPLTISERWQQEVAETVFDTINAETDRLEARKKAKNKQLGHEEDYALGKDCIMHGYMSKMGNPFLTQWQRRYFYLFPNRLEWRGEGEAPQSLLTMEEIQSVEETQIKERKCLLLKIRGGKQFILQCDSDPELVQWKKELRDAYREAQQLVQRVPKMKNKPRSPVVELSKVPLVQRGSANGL
In assay [10] the target is Beta-2 adrenergic receptor (Homo sapiens) (UniProt P07550). The assay is described as follows: agonist-induced loss of surface beta2AR – cell-based, FAP fluorogen, flow cytometry, validation set, pilot screen (AID 504459;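 active = percent response above 42, roughly 3 SD of non-fluorescent test compounds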;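 note: agonist-driven loss of surface beta2AR via internalization measured by FAP dye flow cytometry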). Particulars: Am2.2-beta2AR cells, at 10 µM, stronger effect = higher value.
Beta-2 adrenergic receptor (Homo sapiens), sequence (P07550 whole entry, looked up): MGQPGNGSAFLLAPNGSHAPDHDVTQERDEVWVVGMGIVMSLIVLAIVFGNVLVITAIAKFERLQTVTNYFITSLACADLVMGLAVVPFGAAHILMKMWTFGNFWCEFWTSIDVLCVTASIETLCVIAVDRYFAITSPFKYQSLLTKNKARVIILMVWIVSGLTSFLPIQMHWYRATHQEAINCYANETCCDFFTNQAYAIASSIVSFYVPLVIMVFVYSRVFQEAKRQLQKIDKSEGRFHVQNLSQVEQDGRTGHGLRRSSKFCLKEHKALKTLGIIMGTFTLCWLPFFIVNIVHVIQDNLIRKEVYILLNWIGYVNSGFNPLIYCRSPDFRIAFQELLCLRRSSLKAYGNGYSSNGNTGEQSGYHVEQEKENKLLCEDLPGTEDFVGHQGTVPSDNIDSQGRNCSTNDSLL
Assay [11] deals with AP-2 complex subunit beta (Homo sapiens) (UniProt P63010). The assay is described as follows: beta-arrestin/AP2 interaction blockers – biochemical, validation set, GST-AP2 beads, flow cytometry, pilot screen (AID 504541;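 active = inhibition above 54%, about 3 SD of non-fluorescent compounds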;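 note: AP2 carries R879A mutation and is captured from E. coli lysate; bead-bound FITC arrestin peptide fluorescence measuring arrestin peptide binding to AP2; 0% = DMSO wells and 100% = excess unlabeled arrestin peptide control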). Particulars: FITC arrestin peptide, at 10 µM, stronger effect = higher value, AP2 beta2 appendage fragment, R879A mutant.
AP-2 complex subunit beta (Homo sapiens), sequence (P63010 whole entry, looked up, the tested form may be a part, one chain of several): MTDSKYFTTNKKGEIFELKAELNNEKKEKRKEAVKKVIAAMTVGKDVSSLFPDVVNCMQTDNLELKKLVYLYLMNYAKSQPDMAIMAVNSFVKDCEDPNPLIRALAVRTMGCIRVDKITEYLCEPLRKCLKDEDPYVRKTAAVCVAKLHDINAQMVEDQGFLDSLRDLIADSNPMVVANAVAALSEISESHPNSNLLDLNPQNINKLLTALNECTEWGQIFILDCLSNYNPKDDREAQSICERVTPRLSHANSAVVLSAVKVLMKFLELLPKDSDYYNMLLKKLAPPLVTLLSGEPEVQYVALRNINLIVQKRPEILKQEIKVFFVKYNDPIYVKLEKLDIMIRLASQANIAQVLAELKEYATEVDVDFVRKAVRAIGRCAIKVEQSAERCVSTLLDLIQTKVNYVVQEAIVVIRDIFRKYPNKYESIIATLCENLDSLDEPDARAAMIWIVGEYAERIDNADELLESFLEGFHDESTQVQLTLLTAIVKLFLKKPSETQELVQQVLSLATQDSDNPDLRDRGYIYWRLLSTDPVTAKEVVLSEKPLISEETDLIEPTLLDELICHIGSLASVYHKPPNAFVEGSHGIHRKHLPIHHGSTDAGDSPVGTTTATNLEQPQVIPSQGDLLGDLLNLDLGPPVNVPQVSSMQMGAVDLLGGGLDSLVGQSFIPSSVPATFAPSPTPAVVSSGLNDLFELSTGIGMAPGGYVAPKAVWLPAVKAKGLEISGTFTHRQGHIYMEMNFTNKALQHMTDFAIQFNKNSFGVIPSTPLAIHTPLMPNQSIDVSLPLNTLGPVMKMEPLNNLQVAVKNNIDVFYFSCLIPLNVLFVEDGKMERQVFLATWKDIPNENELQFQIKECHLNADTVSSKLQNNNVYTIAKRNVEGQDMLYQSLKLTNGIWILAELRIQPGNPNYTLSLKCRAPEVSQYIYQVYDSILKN
Assay [12] is described as follows: cytosolic pH regulators acting via V-ATPase – S. cerevisiae, pHLuorin, HTS validation (AID 504600; in the data active = response above about 15%;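 note: plate controls were DMSO for no effect and reference compound for full effect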). Particulars: V-ATPase proton transport, at 10 µM, stronger effect = higher value.
For assay [13], the system named is anti-desmoglein-3 scFv antibody binding to human DSG3. The assay is described as follows: blockers of pathogenic pemphigus antibody–desmoglein-3 binding – biochemical, validation compound set, bead-based, flow cytometry, pilot screen (AID 588368;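 active = binding below the plate cutoff, the plate median minus 3 SD, with a reading above zero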;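 note: signal is the median channel fluorescence of bead-bound GFP antibody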). Particulars: Protein G beads, DSG3-Fc, scFv-GFP binding, at 10 µM, stronger effect = lower value.
Assay [14] can be described thus: Nile Red efflux blockade in pump-expressing yeast – validation compound set, multiplex, phenotypic, pilot screen (AID 588506;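 active = efflux inhibition above 0.42, the validation set average plus 4 SD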;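 note: Nile Red retained in cells so higher fluorescence means more efflux inhibition; 0 = negative control wells and 1 = enniatin B 25 µM full block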). Particulars: S. cerevisiae pump-expressing triplex, Nile Red efflux flow cytometry; at 10 µM; stronger effect = higher value; the pumps come from Candida albicans.
Assay [15] deals with ATP-binding cassette sub-family B member 6 (Homo sapiens) (UniProt Q9NP58). The assay is described as follows: blockers of ABCB6-driven porphyrin uptake – K562-ABCB6 cells, flow cytometry, validation set, pilot screen (AID 588550;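 active = inhibition above the screen-wide mean plus 3 SD, about 51%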;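 note: 0% = DMSO wells and 100% = benzethonium chloride 70 µM positive control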). The note with it: K562-ABCB6 porphyrin accumulation, 1 h, at 10 µM, stronger effect = higher value.
ATP-binding cassette sub-family B member 6 (Homo sapiens), sequence (Q9NP58 whole entry, looked up): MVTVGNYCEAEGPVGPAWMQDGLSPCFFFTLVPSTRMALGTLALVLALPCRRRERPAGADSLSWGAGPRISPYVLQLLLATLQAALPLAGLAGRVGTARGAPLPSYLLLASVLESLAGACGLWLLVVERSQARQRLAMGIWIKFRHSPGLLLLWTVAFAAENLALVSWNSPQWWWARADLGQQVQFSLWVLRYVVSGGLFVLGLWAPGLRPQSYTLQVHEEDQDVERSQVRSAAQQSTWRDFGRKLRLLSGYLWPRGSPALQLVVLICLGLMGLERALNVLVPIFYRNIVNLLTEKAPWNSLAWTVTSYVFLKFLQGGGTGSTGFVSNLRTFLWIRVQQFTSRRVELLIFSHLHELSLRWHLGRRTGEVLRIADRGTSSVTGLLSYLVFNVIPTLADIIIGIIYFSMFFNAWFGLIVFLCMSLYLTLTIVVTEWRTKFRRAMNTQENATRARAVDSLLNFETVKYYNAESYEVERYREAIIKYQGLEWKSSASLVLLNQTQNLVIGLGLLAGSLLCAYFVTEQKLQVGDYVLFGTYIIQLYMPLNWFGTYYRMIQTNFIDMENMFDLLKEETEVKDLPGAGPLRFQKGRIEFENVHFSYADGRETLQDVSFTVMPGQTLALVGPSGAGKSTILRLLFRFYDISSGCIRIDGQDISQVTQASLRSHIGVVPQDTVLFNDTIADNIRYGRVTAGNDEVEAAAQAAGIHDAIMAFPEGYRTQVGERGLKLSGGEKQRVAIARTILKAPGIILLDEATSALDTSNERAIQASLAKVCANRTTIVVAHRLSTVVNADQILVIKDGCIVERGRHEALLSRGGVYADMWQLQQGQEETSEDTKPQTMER
Assay [16] in a line: AML differentiation inducers, ER-HoxA9 marrow cells – cell-based, GFP/MAC1 double positive, flow cytometry, validation set, primary screen (AID 588685).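 Note: compound exposure lasts four days before antibody staining and flow analysis; 0% = DMSO wells and 100% = 5 µM fulvestrant positive control.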 Particulars: stronger effect = higher value, normalized: vehicle 0, fulvestrant 100.

Results filed as inconclusive are left out. Calls of active or inactive are those of the source.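 Rule for the calls, unless noted: active = differentiation response of at least 50%, scaled between solvent and reference control, from cells with both markers; inactive = the rest.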

Integrin beta-1 (Homo sapiens) + Integrin alpha-4 (Homo sapiens), sequence (P05556 whole entry, looked up): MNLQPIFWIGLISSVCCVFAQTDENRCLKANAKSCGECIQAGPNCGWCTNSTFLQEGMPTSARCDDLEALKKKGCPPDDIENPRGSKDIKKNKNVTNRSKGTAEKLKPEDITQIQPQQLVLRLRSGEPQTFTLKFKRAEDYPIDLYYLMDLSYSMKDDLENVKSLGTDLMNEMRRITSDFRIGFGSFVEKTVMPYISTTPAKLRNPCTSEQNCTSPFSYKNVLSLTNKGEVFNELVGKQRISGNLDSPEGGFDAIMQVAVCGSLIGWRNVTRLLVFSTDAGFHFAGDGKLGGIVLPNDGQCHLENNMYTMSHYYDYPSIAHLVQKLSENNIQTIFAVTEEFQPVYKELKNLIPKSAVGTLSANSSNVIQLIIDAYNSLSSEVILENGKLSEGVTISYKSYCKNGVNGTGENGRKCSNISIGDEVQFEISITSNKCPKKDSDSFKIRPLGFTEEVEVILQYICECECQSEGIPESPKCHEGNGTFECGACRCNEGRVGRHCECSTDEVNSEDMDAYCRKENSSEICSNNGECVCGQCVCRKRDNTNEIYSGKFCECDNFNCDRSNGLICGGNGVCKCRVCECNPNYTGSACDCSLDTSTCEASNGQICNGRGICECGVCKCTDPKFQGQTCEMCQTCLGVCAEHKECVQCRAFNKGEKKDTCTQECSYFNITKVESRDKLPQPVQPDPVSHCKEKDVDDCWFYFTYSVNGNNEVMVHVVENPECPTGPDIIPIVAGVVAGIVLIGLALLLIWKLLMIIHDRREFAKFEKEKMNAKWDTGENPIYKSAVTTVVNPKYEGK
Integrin beta-1 (Homo sapiens) + Integrin alpha-4 (Homo sapiens), sequence (P13612 whole entry, looked up): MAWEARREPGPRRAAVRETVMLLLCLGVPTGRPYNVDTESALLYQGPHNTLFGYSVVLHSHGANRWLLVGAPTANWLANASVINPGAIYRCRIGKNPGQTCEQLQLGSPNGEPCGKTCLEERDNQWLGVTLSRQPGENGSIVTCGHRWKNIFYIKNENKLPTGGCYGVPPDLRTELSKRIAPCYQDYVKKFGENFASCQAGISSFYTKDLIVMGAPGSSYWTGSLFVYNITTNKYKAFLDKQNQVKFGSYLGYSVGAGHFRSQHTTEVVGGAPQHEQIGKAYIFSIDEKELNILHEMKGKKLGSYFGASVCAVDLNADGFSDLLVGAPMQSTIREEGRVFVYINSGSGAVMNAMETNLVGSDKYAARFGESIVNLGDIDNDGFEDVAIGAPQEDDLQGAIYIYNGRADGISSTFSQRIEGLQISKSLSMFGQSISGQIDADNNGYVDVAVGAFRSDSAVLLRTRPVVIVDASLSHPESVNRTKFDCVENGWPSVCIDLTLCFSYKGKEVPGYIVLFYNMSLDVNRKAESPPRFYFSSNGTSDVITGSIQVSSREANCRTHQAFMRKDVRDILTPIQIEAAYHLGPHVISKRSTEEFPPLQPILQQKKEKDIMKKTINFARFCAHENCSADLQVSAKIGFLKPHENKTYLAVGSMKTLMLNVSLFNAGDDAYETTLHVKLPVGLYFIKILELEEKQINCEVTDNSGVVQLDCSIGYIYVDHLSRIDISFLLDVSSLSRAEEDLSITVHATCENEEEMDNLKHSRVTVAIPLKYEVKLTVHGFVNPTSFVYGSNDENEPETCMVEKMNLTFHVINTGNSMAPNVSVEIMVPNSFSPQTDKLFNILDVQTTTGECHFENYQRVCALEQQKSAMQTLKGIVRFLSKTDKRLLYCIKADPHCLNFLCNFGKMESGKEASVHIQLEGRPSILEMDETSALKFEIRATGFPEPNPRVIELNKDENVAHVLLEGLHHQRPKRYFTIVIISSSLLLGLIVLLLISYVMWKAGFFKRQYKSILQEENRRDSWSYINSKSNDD

Consider `CCn1c(/C=C/c2ccccc2)nc2ccccc2c1=O`, for which the percent of DMSO control GFP in assay [1] is 98.8% (inactive). Moreover, the GFP response vs DMSO in assay [2] is 111% (inactive); in assay [4] it was 122% (inactive). The percent response of DMSO control in assay [3] was 78.7% (inactive). Also, the GFP response, % of DMSO in assay [5] was 92.6% (inactive). This compound also returned a double positive events in assay [6] of 59.1%. Besides, in assay [6], the vesicle binding response is 134% (inactive). The inhibition in assay [7] is 7.76% (inactive); in assay [11] it was -8.94% (inactive); in assay [15], 7% (inactive). In addition, the superoxide response (% of plate) in assay [8] is 102% (inactive). In assay [9], the aptamer binding inhibition is 3% (inactive). Moreover, the response was 18.5% (inactive) in assay [10] and 1.61% (inactive) in [12]. For the same compound, the binding (% of control) in assay [13] is 101% (inactive). In assay [14], the efflux inhibition (fraction of control) was 0.08 (inactive). Also, in assay [16], the differentiation response is 18.4% (inactive).
As for `CC(=O)Oc1cc2oc(=O)cc(C)c2cc1OC(C)=O`, the percent of DMSO control GFP in assay [1] is 101% (inactive). In addition, the GFP response vs DMSO was 102% (inactive) in [2] and 73.5% (inactive) in [4]. In addition, the percent response of DMSO control in assay [3] was 99.6% (inactive). Besides, in assay [5], the GFP response, % of DMSO is 86% (inactive). Moreover, in [6], the double positive events was 60%. Besides, in assay [6], the vesicle binding response is 207% (inactive). Further, the results for the inhibition in [7], in assay [11] and in assay [15] were -5.89% (inactive), 3.54% (inactive) and 7% (inactive), respectively. For the same compound, the superoxide response (% of plate) in assay [8] was 102% (inactive). In addition, in assay [9], the aptamer binding inhibition is 10% (inactive). The response in assay [10] is -3.64% (inactive); in assay [12], 1.09% (inactive). The binding (% of control) in [13] was 101% (inactive). In [14], the efflux inhibition (fraction of control) was 0.08 (inactive). Also, the differentiation response in assay [16] is -15.2% (inactive).
For `Cc1nc(N)sc1C(=O)N/N=C/c1ccco1`, in assay [1], the percent of DMSO control GFP is 105% (inactive). The GFP response vs DMSO is 107% (inactive) in assay [2] and 114% (inactive) in assay [4]. Besides, the percent response of DMSO control in assay [3] is 109% (inactive). In addition, the GFP response, % of DMSO in [5] was 115% (inactive). Besides, the double positive events in assay [6] is 62.5%. Moreover, the vesicle binding response in assay [6] was 145% (inactive). The inhibition in assay [7] was -3.77% (inactive); in assay [11], 6.36% (inactive); in assay [15] it was -15% (inactive). In addition, the superoxide response (% of plate) in [8] is 89.3% (inactive). In addition, the aptamer binding inhibition in assay [9] is -1% (inactive). Besides, the results for the response in assay [10] and in [12] were -0.95% (inactive) and -5.39% (inactive), respectively. The binding (% of control) in [13] is 105% (inactive). The efflux inhibition (fraction of control) in [14] is 0.08 (inactive). Moreover, the differentiation response in assay [16] was -4.57% (inactive).
`CCC[C@@H]1C[C@@H](C(=O)N[C@H]([C@@H](C)O)[C@H]2O[C@H](SC)[C@H](O)[C@@H](O)C2O)N(C)C1` (stereo not given in full): the percent of DMSO control GFP in assay [1] was 92.8% (inactive). Also, the GFP response vs DMSO in [2] is 120% (inactive); in assay [4] it was 80.9% (inactive). The percent response of DMSO control in assay [3] was 97.9% (inactive). For the same compound, the GFP response, % of DMSO in assay [5] is 90.1% (inactive). In [6], this compound came in with a double positive events of 66.2%. Further, the vesicle binding response in assay [6] was 177% (inactive). For the same compound, the inhibition in [7] is 3.55% (inactive); in assay [11] it was -1.72% (inactive); in assay [15], 10% (inactive). Besides, the superoxide response (% of plate) in [8] was 99.1% (inactive). In addition, the aptamer binding inhibition in [9] was 5% (inactive). Moreover, the response in [10] is -3.92% (inactive); in assay [12] it was 3.43% (inactive). In assay [13], the binding (% of control) was 106% (inactive). Also, the efflux inhibition (fraction of control) in assay [14] was -0.17 (inactive). Besides, the differentiation response in assay [16] was -4.09% (inactive).
Take `NCc1ccccc1COc1ccccc1`: the percent of DMSO control GFP in assay [1] is 105% (inactive). The GFP response vs DMSO was 109% (inactive) in [2] and 117% (inactive) in assay [4]. In [3], the percent response of DMSO control was 102% (inactive). For the same compound, the GFP response, % of DMSO in assay [5] is 111% (inactive). For the same compound, the double positive events in [6] turned out to be 62.7%. Moreover, in [6], the vesicle binding response was 179% (inactive). The inhibition in assay [7] was 2.3% (inactive); in [11], 57% (active); in assay [15], 6% (inactive). In [8], the superoxide response (% of plate) is 96.7% (inactive). In [9], the aptamer binding inhibition is 0% (inactive). Also, the values for the response in assay [10] and in assay [12] were 4.62% (inactive) and -3.28% (inactive), respectively. Besides, the binding (% of control) in [13] is 98% (inactive). Besides, in assay [14], the efflux inhibition (fraction of control) is 0.05 (inactive). For the same compound, in assay [16], the differentiation response is -15.2% (inactive).

The term inhibition denotes the drop in the measured response relative to a control, in per cent.

The values above are taken from PubChem BioAssay.
